# Experimental data published in PubChem BioAssay (NCI).
# This is part of a sample that, as a whole, favours compounds with a hit. Of some 83,000 tested, about 20% had one in any assay.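 48-hour exposure, single concentration, 96-well plates; percent growth endpoint where 0 means no net growth. Active: below 10.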 Values without a mark were called inactive. The source made the active and inactive calls.
# Columns and labels:
# Experiment in all cases: NCI-60 one-dose screen, 48 h (100 = growth as untreated, 0 = no growth, -100 = all killed)
# Settings in all cases: 10 µM unless noted
# [1] = system: SK-MEL-2 melanoma
# [2] = system: EKVX NSCLC
# [3] = system: SN12C renal
# [4] = system: UO-31 renal
# [5] = system: TK-10 renal
# [6] = system: ACHN renal
# [7] = system: CAKI-1 renal
# [8] = system: A498 renal
# [9] = system: MOLT-4 leukemia
# [10] = system: SR leukemia
# [11] = system: RPMI-8226 leukemia
# [12] = system: OVCAR-8 ovarian
# [13] = system: OVCAR-5 ovarian
# [14] = system: OVCAR-4 ovarian
# [15] = system: SK-OV-3 ovarian
# [16] = system: IGROV1 ovarian
# [17] = system: OVCAR-3 ovarian
# [18] = system: HS 578T breast
# [19] = system: NCI/ADR-RES ovarian
# [20] = system: CCRF-CEM leukemia
SMILES,growth [1],growth [2],growth [3],growth [4],growth [5],growth [6],growth [7],growth [8],growth [9],growth [10],growth [11],growth [12],growth [13],growth [14],growth [15],growth [16],growth [17],growth [18],growth [19],growth [20]
C#Cc1nc(/C=C/C(=O)c2nccn2C)cs1,18.6%,-59.4% (active),-47.2% (active),-80.7% (active),-18.8% (active),-94% (active),-55.7% (active),-88.1% (active),-31.2% (active),-40.8% (active),-39.9% (active),27.1%,-87.4% (active),33.7%,-59.7% (active),-59.1% (active),-64.4% (active),-6.46% (active),–,–
O=C(Nc1ccc(N=Cc2c(O)[nH]c3ccccc23)cc1)Nc1nccs1,62.1%,34.6%,68%,48.4%,75.7%,40.7%,32.9%,-7.94% (active),32.2%,10.7%,83.6%,55.7%,60.4%,40.6%,55%,29.5%,15.4%,31.5%,40.8%,–
CCn1c(SCC(=O)Nc2cccc(C(=O)/C=C/c3ccc(Br)cc3)c2)nc2ccccc2c1=O,106%,96.5%,92.7%,71.9%,104%,102%,90.7%,87.3%,98.3%,74.3%,5.53% (active),96.4%,95.8%,93%,106%,86.8%,90.7%,98.3%,89.6%,–
COc1ccccc1C(=O)Nc1cccc2c1C(=O)C(=O)C=C2,109%,72.2%,90.9%,59.2%,116%,101%,76.4%,38.4%,36.8%,58.2%,88.3%,102%,114%,74.8%,114%,79.2%,13.1%,102%,113%,–
C#Cc1ccc(C(=O)NCc2ccc(/C=C/C(=O)c3nccn3C)cc2)cc1,87%,36.4%,14.8%,29.3%,45.1%,21.6%,43.2%,38.1%,1.15% (active),4.33% (active),6.86% (active),26.9%,26.8%,39%,50.2%,13.1%,17.8%,22.6%,9.5% (active),–
COc1cc(-c2nn(C(C)(C)C)cc2-c2ccnc(NCCCNS(=O)(=O)c3ccc(Cl)cc3)n2)ccc1Cl,82.5%,31.3%,46%,32.7%,66.1%,64.1%,17.7%,49.4%,31%,37.7%,66.1%,73.3%,79.5%,39.2%,93.9%,50.8%,73.5%,70.5%,67%,–
C=CC(=O)N1CCC=C(c2cc3c(N[C@H](C)c4ccccc4)ncnc3[nH]2)C1,89.7%,28.1%,29.3%,20.5%,-5.86% (active),6.81% (active),14.4%,-27.8% (active),93.4%,32.9%,41.8%,66.4%,49.8%,45.4%,-6.72% (active),14.5%,56.2%,69%,73.7%,–
COc1ccc(/C(N)=N/C(N)=N/c2nc3ccccc3s2)cc1,66.7%,61%,79%,57.4%,117%,80.8%,40%,64.9%,74.6%,13.4%,43.6%,97.3%,103%,76.5%,99.6%,49.8%,96%,81.3%,35%,–
CCN(CC)c1ccc2c(c1)Oc1nc(N)c(C#N)c(N)c1C2Sc1ccc(F)cc1 (configuration not stated),-61.3% (active),-85.8% (active),-77.8% (active),-99.5% (active),-33.6% (active),-91% (active),-81.9% (active),-1.93% (active),-12.8% (active),-9.13% (active),-25.7% (active),-31.1% (active),-92.5% (active),-29.3% (active),-7.03% (active),-77.9% (active),-69.4% (active),-4.5% (active),-9.25% (active),–
Cc1c(F)cc(C(N)=O)cc1NCC(=O)Nc1ccc([N+](=O)[O-])cc1,96.3%,61.4%,73.2%,56.7%,62.6%,92.9%,62.3%,22.9%,105%,107%,110%,99.8%,89.5%,67.8%,106%,80.1%,96.7%,88.4%,96.6%,–
COc1ccc(OC)c(-c2nc(SCC(=O)c3ccc(Br)cc3)nc(Nc3ccc(S(N)(=O)=O)cc3)c2C#N)c1,30.4%,63.7%,49.1%,59.2%,96.3%,55.9%,34.4%,26.4%,–,13.9%,51.2%,62.8%,73.3%,57.3%,79.9%,54.7%,–,13.4%,74.4%,35.4%
CC1(C)[C@@H](O)CC[C@]2(C)[C@H]3CC[C@@H]4[C@H]5[C@H](C(=O)/C=C\c6ccncc6)CC[C@]5(O)CC[C@@]4(C)[C@]3(C)CC[C@@H]12,94.9%,42.8%,75.1%,53.1%,100%,52.5%,35.1%,46.6%,27.9%,4.32% (active),12.1%,40.3%,47.5%,38.5%,113%,37.3%,34.6%,39.3%,25.5%,–
CCCn1cnc2c(c1=N)C(c1ccc(Cl)cc1)c1sc3c(CC)cccc3c1O2 (configuration not stated),22.5%,43%,27.8%,32.4%,61.1%,35.3%,32.2%,-8.25% (active),10%,24.2%,-5.3% (active),20.5%,29%,89.1%,29.7%,18.4%,6.2% (active),4.18% (active),10.4%,–
COC[C@]12CCC(C)(C)C[C@H]1C1=CC[C@@H]3[C@@]4(C)CCCNC(C)(C)[C@@H]4CC[C@@]3(C)[C@]1(C)CC2,35.2%,-83.4% (active),29.9%,-50.2% (active),64.7%,-10.6% (active),-29.4% (active),37.1%,-35% (active),-55% (active),-34.8% (active),52.2%,5.67% (active),-18.9% (active),75.9%,-54.4% (active),-46.9% (active),-44.6% (active),-88% (active),–
COc1ccc(S(=O)(=O)NCCCNc2nccc(-c3cn(C(C)(C)C)nc3-c3ccc(Cl)c(OC)c3)n2)cc1,89.7%,47.2%,57.1%,44.5%,60.3%,84.6%,25.5%,58.7%,60.6%,48.8%,84.7%,87.9%,90.3%,58.9%,103%,57.9%,97.5%,82.9%,87.8%,–
CCCn1cnc2c(c1=N)C(c1ccc(F)cc1)c1sc3c(C)cccc3c1O2 (configuration not stated),52.8%,37.1%,61.9%,32.8%,70.9%,35.5%,28.6%,-19.9% (active),40%,8.4% (active),-13.5% (active),40.2%,42.4%,35.8%,41.1%,25.2%,-12.6% (active),13.7%,-11.8% (active),–
